In PubChem BioAssay AID1578 (Sanford-Burnham Center for Chemical Genomics, 2009):
Where “and” joins values, the source holds several entries; their conditions need not be identical. Equal values may be shown once. In all, about 290,000 compounds went through this assay and about 3,000 (1%) were called active. The entries come from a sample that favours actives as a whole. Unmarked numbers belong to inactive results. Cut-off read from the data, not from the text of the source: active = inhibition mostly above about 36% (no sharp cut-off); inactive = mostly below about 34%.

assay: inhibition of NOD1-driven NF-kB reporter – cell-based, luminescence, uHTS, primary screen (AID 1578); conditions: NOD1-driven NF-kB luciferase reporter cells, at 4 µM, active compounds read high;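 note: HEK-293T reporter cells stimulated with the NOD1 agonist gamma-tri-DAP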

SMILES | inhibition
CCCCCc1ccc(-c2ccc(/C=C/C(N)=O)cc2)nc1 | -38.2%
CC(=O)c1ccc(Oc2ccc(C(=O)c3ccc(C)c(C)c3)cc2[N+](=O)[O-])cc1 | 69.6% (active)
O=C1C=C(Nc2ccccc2)c2ccccc2C1=O | -24.6%
Cc1ccc(C)c(NS(=O)(=O)c2csc(C(N)=O)c2)c1 | -9.7%
COCCCn1c(SCc2ccccc2)nc2cc(OC)c(OC)cc2c1=N | 5.9%
CCSc1nc(N)nc(-c2cccs2)c1C#N | -29%
O=C(CSCc1ccc(Cl)cc1)Nc1ccc(O)cc1C(=O)O | -25.7%
O=C(N/N=C/c1cc(Br)cc([N+](=O)[O-])c1O)c1ccc(NC(=O)c2ccc(F)cc2)cc1 | 7%
CCOC(=O)c1c(C)[nH]c(C)c1-c1ccccc1OC | 13.9%
CS(=O)(=O)c1sc(C#N)c2c1C(=O)CC(c1ccccc1)C2 (configuration not stated) | 43.9% (active)
CNC(=S)Nc1cccc(S(=O)(=O)NC2=NCCC2)c1 | -13.1%
CC(C)(C)c1cc(CN2CCC(O)CC2)cc(C(C)(C)C)c1O | 36.7%
CC(=O)N1CCOc2cc(S(=O)(=O)NC(C)c3ccccc3)c(Cl)cc21 (configuration not stated) | 59.9% (active)
COc1c(OC)c(O)c2c(=O)cc(-c3c(O)cccc3O)oc2c1OC | 2.2%
COc1ccc(Nc2nc(-c3ccc(OC)cc3)cs2)cc1 | -34.6%
CCCNC(=O)c1ccc(N2CCC3(CC2)CC(c2ccccc2)=NO3)c(NC(=O)c2ccccc2)c1 | 21.3%
Cc1c(/C=N/NC(=O)c2ccc(O)cc2)c2ccccn2c1C(=O)c1ccc(F)cc1 | 17.9%
Cn1c(=O)c2[nH]c(COc3ccc(C(C)(C)C)cc3)nc2n(C)c1=O | 34.1% (active)
O=C(Nc1nc(-c2ccccn2)cs1)c1ccc(Br)s1 | 32.1%
CCOc1cccc(CNc2ccc(O)cc2)c1OCc1ccc(Cl)cc1 | 22.1%
CC(NC(=O)c1ccccc1Cl)C1CC2CCC1C2 (configuration not stated) | -16.6%
COc1ccc(NC(=O)CCC(=O)N/N=C/c2cn(C)nc2C)cc1 | 10.7%
CC(C)=CC(=O)Nc1c(C)cc(C)cc1Cl | -18%
O=C(C[n+]1cc(Br)cc(Br)c1)c1ccc(Cl)cc1 | -7.2%

SMILES | inhibition
COc1ccccc1NC(=O)CS(=O)(=O)c1cn(CC(=O)N(C(C)C)C(C)C)c2ccccc12 | -1.2%
Cc1noc2ncnc(N3CCN(c4ccc(F)cc4)CC3)c12 | -41.6%
O=C1CN(/N=C/c2ccc([N+](=O)[O-])o2)C(=O)N1 | -4.5%
Nc1nc2c(s1)CCc1ccccc1-2 | -11.8%
COc1ccc(CCNC(=O)c2ccc(-c3ccc([N+](=O)[O-])cc3Cl)o2)cc1OC | 95.8% (active)
OCCNc1ncnc2ccc(Br)cc12 | 46.1%
COc1ccccc1C(=O)NCCC(=O)NCCOc1ccccc1 | 7.7%
CCCCN(Cc1ccccc1)c1ncnc2nc[nH]c12 | -41%
COc1cccc(CN2CCN(C(=S)NCc3ccc(Cl)cc3)CC2)c1 | -10.4%
Nc1nnnn1/N=C/c1ccccc1 | -4%
O=C(NCc1cccc(C(F)(F)F)c1)C1CC(c2cccc(F)c2)=NO1 (configuration not stated) | -5%
N#CC(C#N)=C1C=CC=CN1/C(=C\c1ccco1)C(=O)c1ccc(Br)cc1 | -10.9%
O=C(CN(Cc1ccc(Br)cc1)S(=O)(=O)c1ccccc1)NCc1cccnc1 | 14.5%
O=C1NCCc2c1[nH]c1ccccc21 | 10.2% and -8.1%
CC(C)(C)c1ccc(C(=O)N2CCN(c3nc4ccccc4o3)CC2)cc1 | 28.1%
CCOc1ccccc1NC(=O)Nc1ccc2c(c1)OCO2 | -52.1%
COc1cccc(OC)c1C(=O)Nc1cc(C)nn1-c1nc2ccccc2[nH]1 | -24.9%
CC(C)Oc1ccc(C(CC(=O)O)NC(=O)C2CCCCC2)cc1 (configuration not stated) | -11.6%
CCN1CCN(C(=O)COCc2cc(-c3ccc4c(c3)OCO4)on2)CC1 | -17.7%
Cc1ccc(C)c(SCC(=O)NNC(=O)c2ccccc2)c1 | -14.3%
CCC(O)(CC)C(=O)NN(C(=O)CCl)c1ccccc1 | -63.3%
COc1ccc(S(=O)(=O)NCc2ccc(C(=O)O)cc2)cc1 | 40.7% (active)
CNC(=O)C1CCN(S(=O)(=O)c2c(C)noc2/C=C/N(C)C)CC1 | -22.5%
